Measured values published in PubChem BioAssay AID1159580 (chemical genetic matrix, 2015).
Among all 5,500 compounds or so, about 2,000 (36%) were called active. Not shown: some 18% with an inconclusive outcome. Rule as the data show it: active = normalized growth mostly below about 0.91 (no sharp cut-off); inconclusive = no clear call, values can overlap the other calls; inactive = mostly above about 0.92. The list shows a part of the results.

Assay: chemical genetic growth profiling, strain panel (AID 1159580);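 also: tested at 20 µM; growth read once vehicle control cultures reached saturation at 30 °C; 1 = growth at the plate median or of vehicle wells; lower values mean less growth of the strain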
Settings: growth OD

Measured: normalized growth

C[N+]12CCC(CC1)C(OC(=O)C(O)(c1ccccc1)c1ccccc1)C2 (configuration not stated)
inactive: S. cerevisiae deletion strains, locus YJR075W, strain HOC1, stronger effect = lower value 0.982 | S. cerevisiae deletion strains, locus YKL009W, strain mrt4, stronger effect = lower value 0.998 | S. cerevisiae deletion strains, locus YKL068W, stronger effect = lower value 0.985 | S. cerevisiae deletion strains, locus YKL085W, strain MDH1 (second series), stronger effect = lower value 0.994 | S. cerevisiae deletion strains, locus YKL085W, strain MDH1, stronger effect = lower value 0.994 | S. cerevisiae deletion strains, locus YKL160W, strain elf1, stronger effect = lower value 0.962 | S. cerevisiae deletion strains, locus YKL190W, strain CNB1, stronger effect = lower value 1 | S. cerevisiae deletion strains, locus YKR001C, strain vps1, stronger effect = lower value 0.958 | S. cerevisiae deletion strains, locus YKR026C, strain gcn3, stronger effect = lower value 0.984 | S. cerevisiae deletion strains, locus YKR091W, strain srl3, stronger effect = lower value 0.972 | S. cerevisiae deletion strains, locus YLL001W, strain dnm1, stronger effect = lower value 0.922 | S. cerevisiae deletion strains, locus YLL026W, stronger effect = lower value 0.975 | S. cerevisiae deletion strains, locus YLL041C, strain sdh2, stronger effect = lower value 1 | S. cerevisiae deletion strains, locus YLR027C, strain aat2, stronger effect = lower value 0.977 | S. cerevisiae deletion strains, locus YLR039C, strain RIC1, stronger effect = lower value 1.02 | S. cerevisiae deletion strains, locus YLR058C, strain SHM2, stronger effect = lower value 0.985 | S. cerevisiae deletion strains, locus YLR102C, strain apc9, stronger effect = lower value 0.987 | S. cerevisiae deletion strains, locus YLR113W, strain HOG1, stronger effect = lower value 0.975 | S. cerevisiae deletion strains, locus YLR221C, strain rsa3, stronger effect = lower value 0.929 | S. cerevisiae deletion strains, locus YLR258W, strain gsy2, stronger effect = lower value 0.979 | S. cerevisiae deletion strains, locus YLR262C, strain YPT6 (second series), stronger effect = lower value 0.955 | S. cerevisiae deletion strains, locus YLR262C, strain YPT6, stronger effect = lower value 1 | S. cerevisiae deletion strains, locus YLR268W, strain sec22, stronger effect = lower value 0.906 | S. cerevisiae deletion strains, locus YLR320W, strain mms22, stronger effect = lower value 0.952 | S. cerevisiae deletion strains, locus YLR330W, strain CHS5, stronger effect = lower value 0.995 | S. cerevisiae deletion strains, locus YLR342W, strain FKS1 (second series), stronger effect = lower value 1.01 | S. cerevisiae deletion strains, locus YLR342W, strain FKS1, stronger effect = lower value 0.989 | S. cerevisiae deletion strains, locus YLR357W, strain rsc2, stronger effect = lower value 0.983 | S. cerevisiae deletion strains, locus YLR370C, strain arc18, stronger effect = lower value 0.966 | S. cerevisiae deletion strains, locus YLR371W, strain rom2, stronger effect = lower value 0.977 | S. cerevisiae deletion strains, locus YLR384C, strain iki3, stronger effect = lower value 0.985 | S. cerevisiae deletion strains, locus YLR418C, strain cdc73, stronger effect = lower value 0.955 | S. cerevisiae deletion strains, locus YML016C, strain PPZ1, stronger effect = lower value 0.989 | S. cerevisiae deletion strains, locus YML032C, strain rad52, stronger effect = lower value 0.96 | S. cerevisiae deletion strains, locus YML120C, strain ndi1, stronger effect = lower value 0.939 | S. cerevisiae deletion strains, locus YML124C, strain tub3, stronger effect = lower value 0.985 | S. cerevisiae deletion strains, locus YMR058W, strain fet3, stronger effect = lower value 0.981 | S. cerevisiae deletion strains, locus YMR078C, strain ctf18, stronger effect = lower value 0.977 | S. cerevisiae deletion strains, locus YMR125W, strain sto1, stronger effect = lower value 0.924 | S. cerevisiae deletion strains, locus YMR129W, stronger effect = lower value 1.01 | S. cerevisiae deletion strains, locus YMR205C, strain PFK2, stronger effect = lower value 0.948 | S. cerevisiae deletion strains, locus YMR223W, strain ubp8, stronger effect = lower value 1.01 | S. cerevisiae deletion strains, locus YMR231W, strain pep5, stronger effect = lower value 1 | S. cerevisiae deletion strains, locus YMR263W, strain SAP30, stronger effect = lower value 0.985 | S. cerevisiae deletion strains, locus YMR307W, strain GAS1, stronger effect = lower value 1 | S. cerevisiae deletion strains, locus YNL067W, strain RPL9B, stronger effect = lower value 0.978 | S. cerevisiae deletion strains, locus YNL071W, strain lat1, stronger effect = lower value 1 | S. cerevisiae deletion strains, locus YNL128W, strain TEP1, stronger effect = lower value 0.998 | S. cerevisiae deletion strains, locus YNL153C, strain GIM3, stronger effect = lower value 0.98 | S. cerevisiae deletion strains, locus YNL183C, strain NPR1, stronger effect = lower value 0.932 | S. cerevisiae deletion strains, locus YNL209W, strain ssb2, stronger effect = lower value 0.978 | S. cerevisiae deletion strains, locus YNL233W, strain BNI4, stronger effect = lower value 0.978 | S. cerevisiae deletion strains, locus YNL248C, strain rpa49, stronger effect = lower value 0.984 | S. cerevisiae deletion strains, locus YNL250W, strain rad50, stronger effect = lower value 0.985 | S. cerevisiae deletion strains, locus YNL271C, strain bni1, stronger effect = lower value 0.974 | S. cerevisiae deletion strains, locus YNL298W, strain CLA4, stronger effect = lower value 0.984 | S. cerevisiae deletion strains, locus YNL307C, strain MCK1, stronger effect = lower value 0.969 | S. cerevisiae deletion strains, locus YNL322C, strain KRE1 (second series), stronger effect = lower value 0.966 | S. cerevisiae deletion strains, locus YNL322C, strain KRE1, stronger effect = lower value 0.998 | S. cerevisiae deletion strains, locus YNR049C, strain mso1, stronger effect = lower value 0.973 | S. cerevisiae deletion strains, locus YNR052C, strain pop2, stronger effect = lower value 0.986 | S. cerevisiae deletion strains, locus YOL006C, strain TOP1, stronger effect = lower value 0.965 | S. cerevisiae deletion strains, locus YOL012C, strain htz1 0.92 | S. cerevisiae deletion strains, locus YOL147C, strain pex11, stronger effect = lower value 0.985 | S. cerevisiae deletion strains, locus YOR001W, strain rrp6, stronger effect = lower value 1.04 | S. cerevisiae deletion strains, locus YOR061W, strain CKA2, stronger effect = lower value 0.99 | S. cerevisiae deletion strains, locus YOR069W, strain VPS5, stronger effect = lower value 0.986 | S. cerevisiae deletion strains, locus YOR070C, strain gyp1, stronger effect = lower value 0.985 | S. cerevisiae deletion strains, locus YOR080W, strain dia2, stronger effect = lower value 0.97 | S. cerevisiae deletion strains, locus YOR083W, strain WHI5, stronger effect = lower value 0.965 | S. cerevisiae deletion strains, locus YOR106W, strain vam3, stronger effect = lower value 0.951 | S. cerevisiae deletion strains, locus YOR136W, strain idh2, stronger effect = lower value 0.979 | S. cerevisiae deletion strains, locus YOR144C, strain elg1, stronger effect = lower value 0.984 | S. cerevisiae deletion strains, locus YOR184W, strain ser1, stronger effect = lower value 0.96 | S. cerevisiae deletion strains, locus YOR231W, strain MKK1, stronger effect = lower value 0.98 | S. cerevisiae deletion strains, locus YOR265W, strain rbl2, stronger effect = lower value 0.986 | S. cerevisiae deletion strains, locus YOR270C, strain vph1, stronger effect = lower value 0.995 | S. cerevisiae deletion strains, locus YOR290C, strain snf2, stronger effect = lower value 0.966 | S. cerevisiae deletion strains, locus YOR316C, strain cot1, stronger effect = lower value 0.975 | S. cerevisiae deletion strains, locus YPL051W, strain arl3, stronger effect = lower value 0.987 | S. cerevisiae deletion strains, locus YPL055C, strain LGE1, stronger effect = lower value 0.992 | S. cerevisiae deletion strains, locus YPL078C, strain atp4, stronger effect = lower value 0.958 | S. cerevisiae deletion strains, locus YPL106C, strain sse1, stronger effect = lower value 0.94 | S. cerevisiae deletion strains, locus YPL240C, strain hsp82, stronger effect = lower value 0.996 | S. cerevisiae deletion strains, locus YPL241C, strain CIN2, stronger effect = lower value 0.996 | S. cerevisiae deletion strains, locus YPL256C, strain CLN2, stronger effect = lower value 0.959 | S. cerevisiae deletion strains, locus YPR119W, strain clb2, stronger effect = lower value 0.983 | S. cerevisiae deletion strains, locus YPR141C, strain kar3, stronger effect = lower value 0.967 | S. cerevisiae deletion strains, locus YPR163C, strain tif3, stronger effect = lower value 0.973 | S. cerevisiae deletion strains, locus YPR167C, strain met16, stronger effect = lower value 0.978 | S. cerevisiae deletion strains, strain wtn01, stronger effect = lower value 0.964 | S. cerevisiae strains, strain wild type, stronger effect = lower value 0.992
